Experimental data reported in PubChem BioAssay (NCATS).
Records with an inconclusive call do not appear. A call without a number means that no potency is given here. The source made the active and inactive calls. The call rests on the fitted dose curve; in most records, active means well fitted inhibition curve with a large enough effect; inconclusive means small, poorly fitted or top-dose-only effect; inactive means flat fitted curve, though single readings scatter.

These compounds were tested on CP185 (assay: qHTS profiling for inhibitors of Plasmodium falciparum proliferation (AID 504749; further: nearly all actives have a fitted effect of over 60% in size)). Conditions: P. falciparum in erythrocytes, SYBR Green DNA, 72 h; series mostly up to 28.7 µM.
Procedure, shortened: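 Parasite proliferation within erythrocytes, 72 h exposure. Endpoint: SYBR Green I fluorescence after overnight lysis at room temperature. Controls: 0.29 uM artemisinin, DMSO.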
Potency means the concentration at half of the fitted maximal effect.

SMILES | Potency
CCCN1CCC[C@H](c2cccc(O)c2)C1 | inactive
O=C(O)COc1ccccc1 | inactive
O=[N+]([O-])c1ccc([As](=O)(O)O)cc1 | 8.91 µM (active)
COC(C)(C)CCCC(C)C/C=C/C(C)=C/C(=O)OC(C)C (centres undefined) | inactive
O=C(O)C(Cl)Cl | inactive
Cc1cc(O)ccc1Cl | inactive
CN(C)[C@@H]1C(=O)C(C(N)=O)=C(O)[C@@]2(O)C(=O)C3=C(O)c4c(O)cccc4[C@@](C)(O)[C@H]3[C@H](O)[C@@H]12 | inactive
COC(=O)[C@@H](N)CCCN=C(N)N[N+](=O)[O-] | inactive
c1ccc(C2(c3ccccc3)CC2C2=NCCN2)cc1 (centres undefined) | inactive
CN1C2CCC1CC(OC(=O)c1cc(Cl)cc(Cl)c1)C2 (centres undefined) | inactive
CCCCc1ccc(C(=O)O)nc1 | inactive
Cc1ccc(Cl)c(O)c1 | inactive
CC(C)NC(C)Cc1ccc(I)cc1 (centres undefined) | inactive
CC(=O)[O][Hg][c]1ccccc1 | 5.01 µM (active)
C=CCN1CC[C@]23CCCCC2[C@H]1Cc1ccc(O)cc13 (some centres undefined) | inactive
NC(=O)CN1CC(O)CC1=O (centres undefined) | inactive
C1CCC(NC2CCCCC2)CC1 | inactive
C#CC1(O)CCC2C3CCC4=CC(=O)CCC4(C)C3CCC21C (centres undefined) | inactive
CCCCCCCCCC(CC)c1ccc(S(=O)(=O)O)cc1 (centres undefined) | inactive
